Source: the supplement of paper PMC8699584
Counter-ions that a name gives are not always drawn. ± gives the standard deviation of the averaged measurements.

Key:
[1] = system: Molm13; assay: cell viability relative to DMSO control (bortezomib = 0%); higher = less growth inhibition; settings: 10 nM; 72 h
Summary of the method: (§1)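 In duplicate runs, a library of 679 approved and investigational compounds in 384-well plates received acute myeloid leukemia cells at 1000 cells per well in 50 µL, with each compound at a single 10 nM dose for 72 h. CellTiter-Glo luminescence, read on an EnVision reader, served as the viability measure. Each plate was normalized by linear regression between DMSO-treated cells (100%) and positive-control-treated cells (0%).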

[2] = system: Mv4-11; assay: as above; settings: 10 nM; 72 h
Summary of the method: as §1

SMILES	cell viability [1] [%]	cell viability [2] [%]
CN(c1ncccc1CNc1nc(Nc2ccc3c(c2)CC(=O)N3)ncc1C(F)(F)F)S(C)(=O)=O	98 ± 2.3	105 ± 8.8
NC(=O)c1ccc2nc(-c3ccc(Oc4ccc(Cl)cc4)cc3)[nH]c2c1	100 ± 13	114 ± 6.3
CC1(COc2ccc3c(c2)ncn3-c2ccc3cccc(N4CCC(N)CC4)c3n2)COC1 [Crenolanib]	14.9 ± 3.8	18.2 ± 5.8
CNC(=O)c1ccccc1Nc1cc(Nc2ccc(N3CCOCC3)cc2OC)ncc1C(F)(F)F	105 ± 16	109 ± 25
Nc1n[nH]c(N)c1N=Nc1ccc(O)cc1	117 ± 6.2	110 ± 14
CCc1cc(-c2n[nH]c(C)c2-c2ccc3c(c2)OCCO3)c(O)cc1O	102 ± 20	94.9 ± 12
O=c1cc(-c2ccccc2)oc2c(O)c(O)ccc12 [7,8-Dihydroxyflavone]	108 ± 16	104 ± 4
CCc1cc2c(=O)c(-c3nc4ccccc4s3)coc2c(CN2CCCCC2)c1O	129 ± 34	123 ± 5.4
CC(C)NCC(O)c1ccc(O)c(O)c1 (stereo not given) [Isoprenaline hydrochloride]	114 ± 3.4	101 ± 17
COc1cc2ncnc(Nc3ccc(Cl)cc3F)c2cc1OC	108 ± 8.2	102 ± 6.2
NC(=O)c1ncn([C@@H]2O[C@H](CO)[C@@H](O)[C@H]2O)n1 [Ribavirin]	98.7 ± 13	106 ± 5.6
O=C(O)CCC(=O)Nc1ccc(Br)cn1 [Bikinin]	92.5 ± 2.2	99.9 ± 1.9
C[C@@H](Oc1ccc2[nH]nc(/C=C/c3cnn(CCO)c3)c2c1)c1c(Cl)cncc1Cl	97.5 ± 12	105 ± 3.5
COc1ccc(COc2ccc(Cc3cnc(N)nc3N)cc2OC)cc1	110 ± 17	123 ± 11
COc1cc(N2CCOCC2)ccc1Nc1ncc(F)c(Nc2ccccc2NS(C)(=O)=O)n1	98.1 ± 5.6	111 ± 4.2
O=S(=O)(c1cccc2cnccc12)N1CCCNCC1 [Fasudil]	109 ± 12	104 ± 9.1
CNc1nc(Nc2cn(C(C)(C)C#N)nc2C)ncc1C(F)(F)F	109 ± 2.8	117 ± 11
Cc1ccc(NC(=O)c2ccc(CN3CCN(C)CC3)cc2)cc1Nc1nccc(-c2cccnc2)n1 [Imatinib (mesylate)]	111 ± 16	121 ± 22

SMILES	cell viability [1] [%]	cell viability [2] [%]
N#CC(c1ccnc(OCc2ccc(CN3CCOCC3)cc2)n1)c1nc2ccccc2s1 (stereo not given)	107 ± 20	109 ± 11
O=C1c2ccccc2C(=O)C1c1ccccc1 [Phenylindione]	95.7 ± 6.6	114 ± 1.8
CC(C)N(CCC(=O)c1ccc2ccccc2c1)Cc1ccccc1	96.8 ± 7	111 ± 1.4
CC(C)=CCC[C@](C)(O)[C@H]1CC[C@]2(C)[C@@H]1[C@H](O)C[C@@H]1[C@@]3(C)CC[C@H](O)C(C)(C)[C@@H]3[C@@H](O[C@@H]3O[C@H](CO)[C@@H](O)[C@H](O)[C@H]3O[C@@H]3O[C@@H](C)[C@H](O)[C@@H](O)[C@H]3O)C[C@]12C [Ginsenoside Rg2]	94.4 ± 23	93.6 ± 9.2
CO[C@@H](C(=O)N1Cc2[nH]nc(NC(=O)c3ccc(N4CCN(C)CC4)cc3)c2C1)c1ccccc1	95.2 ± 34	100 ± 3.8
Nc1nc(OCC2CCCCC2)c2[nH]cnc2n1	90.5 ± 11	105.62 ± 0.08
COC(=O)Nc1nc2cc(C(=O)c3cccs3)ccc2[nH]1 [Nocodazole]	112.8 ± 0.63	105.5 ± 0.46
COc1ncc(-c2ccc3nccc(-c4ccnnc4)c3c2)cc1NS(=O)(=O)c1ccc(F)cc1F	61.5 ± 19	76.1 ± 1.9
CCN1CCN(Cc2ccc(C(=O)Nc3ccc(C)c(Oc4ccc5c(c4)CC(=O)N5)c3)cc2C(F)(F)F)CC1	110 ± 13	114 ± 6.1
CN(N=O)C(=O)N[C@@H](C=O)[C@@H](O)[C@H](O)[C@H](O)CO [Streptozocin]	89.4 ± 24	108 ± 4.5
N#C/C(=C\c1ccc(O)c(O)c1)C(=O)NCc1ccccc1 [AG-490 (Tyrphostin B42)]	103 ± 5.9	105 ± 1.8
CN1C(=O)C(Cc2c[nH]c3ccccc23)NC1=S (stereo not given) [Necrostatin-1]	106 ± 9.9	93.4 ± 10
CCOc1cc(N2CCC(O)CC2)ccc1Nc1ncc2c(n1)N(C)c1ccccc1C(=O)N2C	98.8 ± 5.5	98.8 ± 2
C[C@@H](Oc1cc(-c2cnn(C3CCNCC3)c2)cnc1N)c1c(Cl)ccc(F)c1Cl	107 ± 16	100 ± 20
Cc1ncc(CCCN(C)C)cc1Nc1ncc2c(n1)-c1ccc(C(F)(F)F)cc1NC(=S)C2	100 ± 2.9	108 ± 7.1
Cc1ccc(NC(=O)c2ccc(CN3CCN(C)CC3)cc2)cc1Nc1nccc(-c2cccnc2)n1 [Imatinib (STI571)]	97.6 ± 9.5	97.2 ± 9.2
COc1ccc(-c2cc(=O)c3c(O)cc(O)cc3o2)cc1O [Diosmetin]	93.4 ± 11	96.8 ± 6.3
